Experimental data taken from PubChem BioAssay AID1159580 (chemical genetic matrix, 2015).
“And” between values parts separate entries of the source, which are not always exact repeats. Equal entries are not always repeated. The whole screen tested about 5,500 compounds, of which about 2,000 (36%) were called active. Inconclusive results (about 18%) are left out. No stated cut-off is given here; in the data, active means normalized growth mostly below about 0.91 (no sharp cut-off); inconclusive means no clear call, values can overlap the other calls; inactive means mostly above about 0.92. The list shows a part of the results. A structure can be active in one record and inactive in another.

Assay: chemical genetic growth profiling, strain panel (AID 1159580);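 further: tested at 20 µM; growth read once vehicle control cultures reached saturation at 30 °C; 1 = growth at the plate median or of vehicle wells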
Conditions: S. cerevisiae deletion strains, growth OD

Measured: normalized growth

Clc1ccccc1C(c1ccccc1)(c1ccccc1)n1ccnc1
0.0559 (active) and 0.976 (inactive): locus YMR263W, strain SAP30, stronger effect = lower value
active: locus YAL013W, strain DEP1, stronger effect = lower value 0.0556 and 0.0854 | locus YAL021C, strain ccr4, stronger effect = lower value 0.0659 | locus YAL026C, strain drs2, stronger effect = lower value 0.0665 | locus YAL030W, strain snc1, stronger effect = lower value 0.0563 | locus YAL040C, strain CLN3, stronger effect = lower value 0.613 | locus YBL061C, strain skt5, stronger effect = lower value 0.0604 | locus YBR009C, strain hhf1, stronger effect = lower value 0.0704 | locus YBR021W, strain FUR4, stronger effect = lower value 0.0896 | locus YBR023C, strain chs3, stronger effect = lower value 0.0661 | locus YBR171W, strain sec66, stronger effect = lower value 0.0777 | locus YBR229C, strain ROT2, stronger effect = lower value 0.0472 | locus YBR231C, strain swc5, stronger effect = lower value 0.0624 | locus YBR279W, strain paf1, stronger effect = lower value 0.0598 | locus YCL011C, strain gbp2, stronger effect = lower value 0.0573 | locus YCL016C, strain dcc1, stronger effect = lower value 0.066 | locus YCL029C, strain bik1, stronger effect = lower value 0.0623 | locus YCL061C, strain MRC1, stronger effect = lower value 0.0642 | locus YCL069W, strain vba3, stronger effect = lower value 0.0627 | locus YCR088W, strain abp1, stronger effect = lower value 0.0657 | locus YDL005C, strain med2, stronger effect = lower value 0.0759 | locus YDL035C, strain GPR1, stronger effect = lower value 0.0497 | locus YDL040C, strain nat1, stronger effect = lower value 0.058 | locus YDL074C, strain BRE1, stronger effect = lower value 0.0785 | locus YDL101C, strain DUN1, stronger effect = lower value 0.0582 | locus YDL134C, strain PPH21, stronger effect = lower value 0.0506 | locus YDL185W, strain tfp1, stronger effect = lower value 0.0604 | locus YDL192W, strain arf1, stronger effect = lower value 0.0622 | locus YDR001C, strain nth1, stronger effect = lower value 0.0587 | locus YDR069C, strain doa4, stronger effect = lower value 0.0629 | locus YDR101C, strain arx1, stronger effect = lower value 0.0588 | locus YDR137W, strain rgp1, stronger effect = lower value 0.103 | locus YDR150W, strain NUM1, stronger effect = lower value 0.0555 | locus YDR159W, strain sac3, stronger effect = lower value 0.0888 | locus YDR162C, strain NBP2, stronger effect = lower value 0.0501 | locus YDR195W, strain ref2 0.125 | locus YDR297W, strain sur2, stronger effect = lower value 0.0578 | locus YDR318W, strain mcm21, stronger effect = lower value 0.0626 | locus YDR334W, strain swr1, stronger effect = lower value 0.0633 | locus YDR335W, strain msn5, stronger effect = lower value 0.0619 | locus YDR388W, stronger effect = lower value 0.0576 | locus YDR392W, strain spt3, stronger effect = lower value 0.0716 | locus YDR502C, strain sam2, stronger effect = lower value 0.0632 | locus YEL003W, strain gim4, stronger effect = lower value 0.0556 | locus YEL037C, strain rad23, stronger effect = lower value 0.0574 | locus YEL061C, strain CIN8 (second series), stronger effect = lower value 0.0638 | locus YEL061C, strain CIN8, stronger effect = lower value 0.0506 | locus YER002W, strain NOP16, stronger effect = lower value 0.0949 | locus YER015W, strain faa2, stronger effect = lower value 0.0658 | locus YER016W, strain bim1, stronger effect = lower value 0.0637 | locus YER110C, stronger effect = lower value 0.0769 | locus YER111C, strain swi4, stronger effect = lower value 0.0727 | locus YER155C, strain BEM2 (second series), stronger effect = lower value 0.0917 | locus YER155C, strain BEM2, stronger effect = lower value 0.0644 | locus YER167W, strain BCK2, stronger effect = lower value 0.0514 | locus YFR010W, strain ubp6, stronger effect = lower value 0.0718 | locus YGL078C, strain dbp3, stronger effect = lower value 0.0828 | locus YGL086W, strain mad1, stronger effect = lower value 0.0584 | locus YGL167C, strain pmr1, stronger effect = lower value 0.0741 | locus YGL173C, strain kem1, stronger effect = lower value 0.07 | locus YGL227W, strain vid30, stronger effect = lower value 0.0633 | locus YGL240W, strain doc1, stronger effect = lower value 0.0729 | locus YGL248W, strain PDE1, stronger effect = lower value 0.0484 | locus YGL253W, strain hxk2, stronger effect = lower value 0.0556 | locus YGR078C, strain PAC10, stronger effect = lower value 0.0496 | locus YGR135W, strain pre9, stronger effect = lower value 0.0631 | locus YGR252W, strain gcn5, stronger effect = lower value 0.165 | locus YHR013C, strain ard1, stronger effect = lower value 0.105 | locus YHR027C, strain rpn1, stronger effect = lower value 0.0633 | locus YHR030C, strain SLT2, stronger effect = lower value 0.0505 and 0.1 | locus YHR079C, strain IRE1 (second series), stronger effect = lower value 0.0577 | locus YHR079C, strain IRE1, stronger effect = lower value 0.135 | locus YHR094C, strain hxt1, stronger effect = lower value 0.059 | locus YHR129C, strain ARP1, stronger effect = lower value 0.0557 | locus YHR142W, strain chs7, stronger effect = lower value 0.0738 | locus YHR200W, strain rpn10, stronger effect = lower value 0.0614 | locus YIL066C, strain RNR3, stronger effect = lower value 0.0483 | locus YIL073C, strain SPO22, stronger effect = lower value 0.112 | locus YIL125W, strain kgd1, stronger effect = lower value 0.0895 | locus YIR030C, strain dcg1, stronger effect = lower value 0.0606 | locus YJL092W, strain hpr5, stronger effect = lower value 0.0611 | locus YJL095W, strain BCK1 (second series), stronger effect = lower value 0.059 | locus YJL095W, strain BCK1, stronger effect = lower value 0.0611 and 0.105 | locus YJL115W, strain asf1, stronger effect = lower value 0.0739 | locus YJL129C, strain trk1, stronger effect = lower value 0.0834 | locus YJL134W, strain LCB3, stronger effect = lower value 0.0474 | locus YJL154C, strain vps35, stronger effect = lower value 0.0614 | locus YJL164C, strain tpk1, stronger effect = lower value 0.0678 | locus YJL166W, strain qcr8, stronger effect = lower value 0.064 | locus YJL168C, strain set2, stronger effect = lower value 0.0596 | locus YJL187C, strain SWE1 (second series), stronger effect = lower value 0.0488 | locus YJR043C, strain POL32, stronger effect = lower value 0.0648 | locus YJR066W, strain TOR1, stronger effect = lower value 0.016 | locus YKL009W, strain mrt4, stronger effect = lower value 0.0996 | locus YKL068W, stronger effect = lower value 0.0901 | locus YKL085W, strain MDH1 (second series), stronger effect = lower value 0.0744 | locus YKL085W, strain MDH1, stronger effect = lower value 0.0744 | locus YKL160W, strain elf1, stronger effect = lower value 0.0633 | locus YKR001C, strain vps1, stronger effect = lower value 0.0631 | locus YKR026C, strain gcn3, stronger effect = lower value 0.0593 | locus YKR091W, strain srl3, stronger effect = lower value 0.0594 | locus YLL001W, strain dnm1, stronger effect = lower value 0.0628 | locus YLL026W, stronger effect = lower value 0.0716 | locus YLL041C, strain sdh2, stronger effect = lower value 0.0574 | locus YLR027C, strain aat2, stronger effect = lower value 0.0566 | locus YLR039C, strain RIC1, stronger effect = lower value 0.0954 | locus YLR058C, strain SHM2, stronger effect = lower value 0.048 | locus YLR102C, strain apc9, stronger effect = lower value 0.0623 | locus YLR113W, strain HOG1, stronger effect = lower value 0.156 | locus YLR221C, strain rsa3, stronger effect = lower value 0.0591 | locus YLR258W, strain gsy2, stronger effect = lower value 0.0599 | locus YLR262C, strain YPT6 (second series), stronger effect = lower value 0.0778 | locus YLR262C, strain YPT6, stronger effect = lower value 0.109 | locus YLR268W, strain sec22, stronger effect = lower value 0.0686 | locus YLR320W, strain mms22, stronger effect = lower value 0.0761 | locus YLR330W, strain CHS5, stronger effect = lower value 0.0528 | locus YLR342W, strain FKS1 (second series), stronger effect = lower value 0.0674 | locus YLR342W, strain FKS1, stronger effect = lower value 0.0672 | locus YLR357W, strain rsc2, stronger effect = lower value 0.126 | locus YLR370C, strain arc18, stronger effect = lower value 0.0649 | locus YLR371W, strain rom2, stronger effect = lower value 0.0633 | locus YLR384C, strain iki3, stronger effect = lower value 0.0655 | locus YLR418C, strain cdc73, stronger effect = lower value 0.0956 | locus YML016C, strain PPZ1, stronger effect = lower value 0.0479 | locus YML032C, strain rad52, stronger effect = lower value 0.0691 | locus YML120C, strain ndi1, stronger effect = lower value 0.058 | locus YML124C, strain tub3, stronger effect = lower value 0.0616 | locus YMR058W, strain fet3, stronger effect = lower value 0.0615 | locus YMR078C, strain ctf18, stronger effect = lower value 0.0734 | locus YMR125W, strain sto1, stronger effect = lower value 0.0678 | locus YMR129W, stronger effect = lower value 0.0585 | locus YMR205C, strain PFK2, stronger effect = lower value 0.0848 | locus YMR223W, strain ubp8, stronger effect = lower value 0.0652 | locus YMR231W, strain pep5, stronger effect = lower value 0.0713 | locus YMR307W, strain GAS1, stronger effect = lower value 0.125 | locus YNL067W, strain RPL9B, stronger effect = lower value 0.0471 | locus YNL071W, strain lat1, stronger effect = lower value 0.0635 | locus YNL153C, strain GIM3, stronger effect = lower value 0.695 | locus YNL175C, strain NOP13, stronger effect = lower value 0.0913 | locus YNL183C, strain NPR1, stronger effect = lower value -0.00509 | locus YNL197C, strain WHI3, stronger effect = lower value 0.0874 | locus YNL209W, strain ssb2, stronger effect = lower value 0.0647 | locus YNL224C, strain SQS1, stronger effect = lower value 0.109 | locus YNL233W, strain BNI4, stronger effect = lower value 0.0563 | locus YNL248C, strain rpa49, stronger effect = lower value 0.0733 | locus YNL250W, strain rad50, stronger effect = lower value 0.0869 | locus YNL271C, strain bni1, stronger effect = lower value 0.0905 | locus YNL298W, strain CLA4, stronger effect = lower value 0.0742 | locus YNL307C, strain MCK1, stronger effect = lower value 0.0679 | locus YNL322C, strain KRE1 (second series), stronger effect = lower value 0.0616 | locus YNR049C, strain mso1, stronger effect = lower value 0.0594 | locus YNR052C, strain pop2, stronger effect = lower value 0.0613 | locus YOL006C, strain TOP1, stronger effect = lower value 0.115 | locus YOL147C, strain pex11, stronger effect = lower value 0.0589 | locus YOR001W, strain rrp6, stronger effect = lower value 0.075 | locus YOR061W, strain CKA2, stronger effect = lower value 0.0463 | locus YOR069W, strain VPS5, stronger effect = lower value 0.0473 | locus YOR070C, strain gyp1, stronger effect = lower value 0.0595 | locus YOR080W, strain dia2, stronger effect = lower value 0.0658 | locus YOR083W, strain WHI5 (second series), stronger effect = lower value 0.0984 | locus YOR083W, strain WHI5, stronger effect = lower value 0.0702 | locus YOR106W, strain vam3, stronger effect = lower value 0.0682 | locus YOR136W, strain idh2, stronger effect = lower value 0.0727 | locus YOR144C, strain elg1, stronger effect = lower value 0.0577 | locus YOR184W, strain ser1, stronger effect = lower value 0.0702 | locus YOR231W, strain MKK1, stronger effect = lower value 0.117 | locus YOR265W, strain rbl2, stronger effect = lower value 0.0588 | locus YOR270C, strain vph1, stronger effect = lower value 0.092 | locus YOR290C, strain snf2, stronger effect = lower value 0.0637 | locus YOR316C, strain cot1, stronger effect = lower value 0.0603 | locus YPL051W, strain arl3, stronger effect = lower value 0.0647 | locus YPL055C, strain LGE1, stronger effect = lower value 0.0751 | locus YPL078C, strain atp4, stronger effect = lower value 0.0637 | locus YPL106C, strain sse1, stronger effect = lower value 0.0995 | locus YPL240C, strain hsp82, stronger effect = lower value 0.0582 | locus YPL256C, strain CLN2, stronger effect = lower value 0.127 | locus YPR119W, strain clb2, stronger effect = lower value 0.0642 | locus YPR141C, strain kar3, stronger effect = lower value 0.096 | locus YPR163C, strain tif3, stronger effect = lower value 0.0728 | locus YPR167C, strain met16, stronger effect = lower value 0.0634 | strain wtn01, stronger effect = lower value 0.0677
inactive: locus YOL012C, strain htz1 0.23
